# About 83,000 compounds went through this panel and 20% of them were active in at least one assay; those are over-represented in the sample as a whole.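 Note: values are percent growth. 100 is the growth of untreated cells, values between 100 and 0 indicate rising inhibition; between -100 and 0 indicates cell death.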 Activity calls are given as the source filed them. The calls were made as follows: active = growth percent below 10; inactive = the rest.
# System: T-47D breast
# Assay: NCI-60 one-dose screen, 48 h (100 = growth as untreated, 0 = no growth, -100 = all killed)
# Settings: 10 µM unless noted
row,SMILES,growth
1,O=C1c2cccc3c(-c4ccc(-c5nc6c7ccccc7c7ccccc7c6[nH]5)cc4)ccc(c23)C(=O)N1CCN1CCNCC1,67.5% (inactive)
2,C=C(C=O)C1CCC2(C(=O)O)CCC3(C)C(CCC4C5(C)CCC(O)C(C)(C)C5CCC43C)C12 (stereo not drawn),45% (inactive)
3,NC(=O)CC1(O)C=C(Br)C(=O)C(Br)=C1,31% (inactive)
4,Cc1ccc(-n2nnc(C3=NCCc4c3[nH]c3ccc(Cl)cc43)c2C)cc1,35.7% (inactive)
5,CCN(CC)CC(O)CNc1c2ccc(Cl)cc2nc2ccc(OC)cc12 (stereo not drawn),49.7% (inactive)
6,C=C1C(=O)O[C@H]2[C@H]1CC/C(C(=O)NCCCCCCCCNC(=O)/C1=C/CC[C@@]3(C)O[C@H]3[C@H]3OC(=O)C(=C)[C@@H]3CC1)=C\CC[C@@]1(C)O[C@@H]21,28.4% (inactive)
7,NS(=O)(=O)c1cn(-c2ncnc3nc[nH]c23)ccc1=O,76.7% (inactive)
8,O[C@H]1CO[C@H]2[C@@H]1OC[C@@H]2Oc1ccc(Nc2nc(Nc3ccc(F)c(Cl)c3)ncc2F)cc1Cl,110% (inactive)
9,N#Cc1c(NC(=O)c2cccc(C(F)(F)F)c2)sc2c1CCC(=O)C2,-21.6% (active)
10,Cc1cc(-c2ccccc2)cc(SC#N)[n+]1[O-],46.2% (inactive)
11,CSc1nc(N)c(CNC(C)c2ccccc2)c(=O)n1C (stereo not drawn),97.2% (inactive)
12,Nc1c(-c2nc3ccc(Br)cc3c(=O)[nH]2)nnn1-c1ccccc1,78.3% (inactive)
13,CN1CCN(c2ccc3nc(/N=C/c4ccc5sc(-c6ccc([N+](=O)[O-])cc6)nc5c4)sc3c2)CC1,96% (inactive)

# Source: PubChem BioAssay (NCI)
